Source: PubChem
MPTP block = permeability transition pore inhibition; isolated mouse mitochondria, Ca2+ swelling absorbance, 30 min; inhibition, % at 10 µM; actives 1.4% (n = 360,000); AID 602449;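 active = inhibition of 50% or more, scaled per plate between neutral and stimulator controls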
Calb FLC = affects C. albicans growth with fluconazole; C. albicans CaCi-2 (fluconazole-resistant clinical isolate) + fluconazole, Alamar Blue growth, 48 h; actives 0.57% (n = 300,000); growth inhibition, % (concentration not given with the values);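 active = growth inhibition above about 58% in most replicates, limit read from the data, passing the limit was not always enough; inconclusive = exactly half the replicates above a set limit; inactive = most replicates below a set limit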;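 also: all wells also contain fluconazole at 8 µg/ml as a sub-toxic cotreatment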
Mdm2 MdmX PPI = disrupts the human Mdm2-MdmX interaction; O15151+Q00987; SaOS-2 split-luciferase Mdm2/MdmX complementation, luminescence; inhibition, % at 8 µM; actives 3% (n = 330,000); AID 485346;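 active = inhibition of at least 50% at 8 µM in the primary screen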
Target sequence (O15151 whole entry, looked up): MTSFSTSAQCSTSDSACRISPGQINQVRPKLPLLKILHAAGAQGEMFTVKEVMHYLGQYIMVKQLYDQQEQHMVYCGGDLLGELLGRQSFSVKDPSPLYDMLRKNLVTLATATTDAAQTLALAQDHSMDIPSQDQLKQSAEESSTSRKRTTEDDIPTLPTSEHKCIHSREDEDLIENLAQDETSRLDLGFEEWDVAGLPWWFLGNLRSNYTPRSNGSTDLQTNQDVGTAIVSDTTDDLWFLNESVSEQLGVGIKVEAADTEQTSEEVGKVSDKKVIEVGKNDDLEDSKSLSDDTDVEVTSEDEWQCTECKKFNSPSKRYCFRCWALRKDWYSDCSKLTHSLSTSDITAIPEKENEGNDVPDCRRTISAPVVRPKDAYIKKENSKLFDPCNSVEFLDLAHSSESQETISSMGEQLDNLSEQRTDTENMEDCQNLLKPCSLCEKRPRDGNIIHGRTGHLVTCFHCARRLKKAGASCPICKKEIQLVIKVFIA
Target sequence (Q00987 whole entry, looked up): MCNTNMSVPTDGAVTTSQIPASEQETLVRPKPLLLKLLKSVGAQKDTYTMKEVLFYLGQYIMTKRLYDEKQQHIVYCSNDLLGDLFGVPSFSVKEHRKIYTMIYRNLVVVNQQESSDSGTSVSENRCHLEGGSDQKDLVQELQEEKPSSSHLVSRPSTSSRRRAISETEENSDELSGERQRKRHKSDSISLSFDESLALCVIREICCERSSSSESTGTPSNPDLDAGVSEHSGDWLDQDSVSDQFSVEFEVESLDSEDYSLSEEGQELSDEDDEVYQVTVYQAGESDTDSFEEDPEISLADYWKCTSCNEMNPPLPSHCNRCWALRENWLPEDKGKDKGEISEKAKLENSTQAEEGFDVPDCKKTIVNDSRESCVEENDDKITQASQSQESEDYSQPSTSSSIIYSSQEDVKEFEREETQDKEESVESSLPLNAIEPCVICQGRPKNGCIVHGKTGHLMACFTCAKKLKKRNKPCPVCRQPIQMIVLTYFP
Beta cell apopt = blocks beta cell apoptosis. INS-1E cytokine-induced death, ATP luminescence, 48 h; percent of positive-control rescue, neutral wells zero. protection from apoptosis, % (test concentration not listed). actives 0.8% (n = 300,000);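 active = Every replicate reaches about 75%, or at least half do and their mean reaches it too, limit read from the data; inconclusive = At least half of replicates reach the limit but their mean does not; inactive = Under half of replicates reach the limit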;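 also: higher means more ATP so stronger rescue from cytokine killing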
CSC inhib = cancer stem cell inhibition | cancer stem cell-like cells viability, luminescence | actives 1.1% (n = 300,000) | inhibition, % at 7.5 µM | AID 2717; in the data active = inhibition above about 75%; inconclusive = no clear call, values can overlap the other calls; tested in HMLE shEcad cells
Mdm2 MdmX conf = human Mdm2/MdmX binding inhibition, confirmed; shares compounds with Mdm2 MdmX PPI; luminescent assay; inhibition, % at 8 µM; actives 55% (n = 10,000); AID 489028; in the data active = inhibition above about 40%
FLuc counter = inhibits full-length luciferase, flagging false Mdm2/MdmX hits. shares compounds with Mdm2 MdmX PPI. SaOS-2 full-length luciferase counterscreen, luminescence. inhibition, % at 8 µM. actives 77% (n = 6,200). AID 504607;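 active = mean inhibition at 8 µM reaching about 37%, which flags the compound as non-specific, limit read from the data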;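 also: p53-null SaOS-2 cells with luciferase driven by a doxycycline-inducible promoter; compound on cells about two nights before reading with doxycycline added after day one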
Rh123 counter = mitochondrial membrane potential, counter-screen | shares compounds with MPTP block | isolated mitochondria, Rhodamine 123 fluorescence | inhibition, % at 10 µM | actives 78% (n = 5,000); in the data active = inhibition above about 22%
MPTP swell DR = MPTP inhibition, dose response swelling confirmation; shares compounds with MPTP block; isolated mitochondria swelling, absorbance; IC50, µM; actives 58% (n = 780); in the data active = IC50 below about 20 µM
MPTP cs DR = MPTP inhibitor counter-screen activity, dose response; isolated mitochondria counterscreen, fluorescence read-out; shares compounds with MPTP block; IC50, µM; actives 49% (n = 780); in the data active = IC50 below about 80 µM
Each line names hits and unclear results; the compound was inactive in the other large screens (follow-up assays come after a bar, where shown). Only some compounds are listed: those with a hit (about 4.8% of all), similar ones and a draw of the others.

Cc1ccc(OC(C)C(=O)Nc2ccncc2)cc1C (stereo not given)	none (no result: Beta cell apopt, CSC inhib)
C/C(=N\Nc1cc(N2CCOCC2)nc(C)n1)c1ccc(F)cc1	none
CCOc1ccc(-c2cnc(NCc3cccc4ccccc34)n2CCOC)cc1	MPTP block 89, Mdm2 MdmX PPI 88 | Mdm2 MdmX conf inactive | Rh123 counter 97
C/C(=N\NC(=O)c1cc2ccccc2cc1O)c1cc2ccccc2o1	MPTP block 98, Mdm2 MdmX PPI 54, CSC inhib 93 | Mdm2 MdmX conf inactive | FLuc counter 58 | Rh123 counter 57
Cc1cc(/C=C2\SC(=S)N(C)C2=O)c(C)n1-c1cccc(O)c1	MPTP block 66, Mdm2 MdmX PPI 78, CSC inhib inconclusive | Mdm2 MdmX conf 79 | FLuc counter 98 | Rh123 counter 66
Cc1nnsc1C(=O)N/N=C/c1ccc2ccccc2c1O	MPTP block 56, Mdm2 MdmX PPI 63, Beta cell apopt 125, CSC inhib 78 | Mdm2 MdmX conf 75 | FLuc counter inactive | Rh123 counter 56
Fc1ccc([C@@H]2CCNC[C@H]2COc2ccc3c(c2)OCO3)cc1	MPTP block 98, Mdm2 MdmX PPI 51 (no result: Beta cell apopt) | Mdm2 MdmX conf inactive | FLuc counter 56 | Rh123 counter inactive
O=C(Nc1nc2ccccc2s1)C1CCN(S(=O)(=O)c2cc([N+](=O)[O-])ccc2Cl)CC1	MPTP block 95.4, Mdm2 MdmX PPI 95.7, Beta cell apopt 81.0, CSC inhib inconclusive | Mdm2 MdmX conf 87.5 | FLuc counter 37.9 | Rh123 counter 77.4
COc1cc(SC#N)ccc1N=Cc1c(C)[nH]n(-c2ccc(Cl)cc2)c1=O	none
Cc1cc(N2CCN(C)CC2)ccc1NC(=O)c1cccc(S(=O)(=O)N2CCc3ccccc3C2)c1	MPTP block 92.2, Mdm2 MdmX PPI 96.1 | Mdm2 MdmX conf inactive | FLuc counter 73.0 | Rh123 counter inactive
Cc1cc(C)c(S(=O)(=O)ON2C(=O)c3ccccc3C2=O)cc1C	none
NC(=O)N/N=C/c1cn(-c2ccccc2)nc1-c1ccccc1	none
COc1ccc(NS(=O)(=O)c2cccc(C(=O)NC3CCC(O)CC3)c2)cc1 (stereo not given)	none (no result: Beta cell apopt)
O=C(NC(NC(=S)Nc1c(Cl)cccc1Cl)C(Cl)(Cl)Cl)c1cccc([N+](=O)[O-])c1 (stereo not given)	MPTP block 72.7, Mdm2 MdmX PPI 58.1 | Mdm2 MdmX conf 49.8 | FLuc counter 76.2 | Rh123 counter 53.9
CC(C)OC(=O)Cn1nc(C(c2ccccc2)c2ccccc2)oc1=O	none
COc1ccc(CNC(=O)C2Cc3c(-c4ccc5c(c4)OCO5)ccnc3O2)cc1OC (stereo not given)	none (no result: Calb FLC, Mdm2 MdmX PPI, Beta cell apopt, CSC inhib)
CCOC(=O)c1sc(NC(=O)c2cc(-c3ccc(C)cc3)nc3ccccc23)c(C#N)c1C	MPTP block 88, Mdm2 MdmX PPI 76 | Mdm2 MdmX conf 92 | FLuc counter 50 | Rh123 counter 78
Cc1ccc(NC(=O)CSc2nc(=O)n(CCCN(C)C)c3c2CCC3)c(C)c1	none
COc1cccc(/C=C2/Sc3ccc(C(=O)NCCN4CCCCCC4)cc3NC2=O)c1	MPTP block 95, Mdm2 MdmX PPI 98 (no result: Beta cell apopt) | Mdm2 MdmX conf inactive | Rh123 counter inactive
CC1(C(=O)NS(=O)(=O)C2CC2)CCCN(C(=O)c2cccc(OC(F)(F)F)c2)C1 (stereo not given)	none (no result: Calb FLC, Mdm2 MdmX PPI, Beta cell apopt, CSC inhib)
O=C(Nc1ccc(C(F)(F)F)cc1)c1cc(-c2cccnc2)nc2ccc(Br)cc12	MPTP block 78.0, Mdm2 MdmX PPI 57.5 | Mdm2 MdmX conf inactive | Rh123 counter inactive | MPTP swell DR 13 | MPTP cs DR 7.14
COc1ccc(S(=O)(=O)Nc2ccc3c(c2)OCO3)cc1OC	none
Cn1c(=O)c2c([nH]c(OCc3ccc(Cl)cc3Cl)[n+]2Cc2ccc(F)cc2)n(C)c1=O	MPTP block 50, Mdm2 MdmX PPI 57 | Mdm2 MdmX conf inactive | Rh123 counter inactive | MPTP swell DR inactive | MPTP cs DR inactive
COc1ccc([N+](=O)[O-])cc1NC(=S)NC(NC(=O)C(c1ccccc1)c1ccccc1)C(Cl)(Cl)Cl (stereo not given)	MPTP block 94.6, Mdm2 MdmX PPI 89.1 | Mdm2 MdmX conf 78.9 | FLuc counter inactive | Rh123 counter 63.5
Brc1ccc2ncnc(NCc3ccccc3)c2c1	MPTP block 59, Mdm2 MdmX PPI 84 | Mdm2 MdmX conf 81 | FLuc counter 53 | Rh123 counter 88
O=C(NC(NC(=S)Nc1cccc(Cl)c1)C(Cl)(Cl)Cl)OCc1ccccc1 (stereo not given)	MPTP block 91.1, Mdm2 MdmX PPI 91.5, CSC inhib 115.9 | Mdm2 MdmX conf 55.5 | FLuc counter 53.4 | Rh123 counter 76.3
Cc1cc(C)cc(CC(Cc2nc3ccccc3[nH]2)c2nc3ccccc3[nH]2)c1 (stereo not given)	MPTP block 96, Mdm2 MdmX PPI 91, CSC inhib 182 | Mdm2 MdmX conf inactive | Rh123 counter 108
CCOC(=O)CCCCCC(=O)Nc1ccc2c(c1)C(=O)N([C@H](C)CO)C[C@H](C)[C@@H](CN(C)C(=O)Nc1ccccc1)OCCCC[C@@H](C)O2	none (no result: Calb FLC, Mdm2 MdmX PPI, Beta cell apopt, CSC inhib)
O=C(N/N=C/c1ccc(C(F)(F)F)cc1)c1ccc(O)cc1	none (no result: CSC inhib)
Fc1ccc(C2CCNCC2COc2ccc3c(c2)OCO3)cc1 (stereo not given)	none
CN1C(=O)/C(=C\c2cc(N=Nc3ccccc3)ccc2O)SC1=S	MPTP block 100, Mdm2 MdmX PPI 91 | Mdm2 MdmX conf 54 | FLuc counter inactive | Rh123 counter 76
O=C(Nc1nc2ccc([N+](=O)[O-])cc2s1)c1c(F)cccc1F	none
COc1cc(Cl)c(CNC[C@H]2O[C@@H](n3cnc4c(=O)[nH]c(N)nc43)[C@H](O)[C@@H]2O)c(Cl)c1O	none (no result: Calb FLC, Mdm2 MdmX PPI, Beta cell apopt, CSC inhib)
COC(=O)c1cc(Br)ccc1NC(=O)CCNC(=O)c1ccco1	none (no result: Beta cell apopt)
CCOc1ccc2nc(NC(=O)c3cccc(N4C(=O)CCC4=O)c3)sc2c1	none (no result: Calb FLC, Mdm2 MdmX PPI, Beta cell apopt, CSC inhib)
N#Cc1cc2nc(O)c(O)nc2cc1[N+](=O)[O-]	none (no result: Calb FLC)
